Measurements reported in PubChem BioAssay AID1159580 (chemical genetic matrix, 2015).
Several values for one entry are separate records, joined by “and”; a condition that tells them apart may be missing. Equal values may be shown once. About 2,000 (36%) of roughly 5,500 compounds were called active. Inconclusive results (about 18%) are left out. Rule as the data show it: active = normalized growth mostly below about 0.91 (no sharp cut-off); inconclusive = no clear call, values can overlap the other calls; inactive = mostly above about 0.92. This is one part of the list.

Test: chemical genetic growth profiling, strain panel (AID 1159580);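 also: tested at 20 µM; growth read once vehicle control cultures reached saturation at 30 °C; 1 = growth at the plate median or of vehicle wells; lower values mean less growth of the strain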
Conditions: S. cerevisiae deletion strains, growth OD

Measured: normalized growth

N[C@@H](Cc1ccc(O)c(O)c1)C(=O)O
inactive: locus YAL013W, strain DEP1, active compounds read low 0.999 | locus YAL021C, strain ccr4, active compounds read low 1 | locus YAL026C, strain drs2, active compounds read low 0.989 | locus YAL030W, strain snc1, active compounds read low 1 | locus YBL061C, strain skt5, active compounds read low 1.01 | locus YBR009C, strain hhf1, active compounds read low 0.982 | locus YBR021W, strain FUR4, active compounds read low 1.14 | locus YBR023C, strain chs3, active compounds read low 1 | locus YBR171W, strain sec66, active compounds read low 0.997 | locus YBR229C, strain ROT2, active compounds read low 1.01 | locus YBR231C, strain swc5, active compounds read low 1 | locus YBR279W, strain paf1, active compounds read low 1 | locus YCL011C, strain gbp2, active compounds read low 1 | locus YCL016C, strain dcc1, active compounds read low 0.997 | locus YCL029C, strain bik1, active compounds read low 0.998 | locus YCL061C, strain MRC1, active compounds read low 0.998 | locus YCL069W, strain vba3, active compounds read low 1 | locus YCR088W, strain abp1, active compounds read low 0.999 | locus YDL005C, strain med2, active compounds read low 0.994 | locus YDL035C, strain GPR1, active compounds read low 0.976 | locus YDL040C, strain nat1, active compounds read low 0.998 | locus YDL074C, strain BRE1, active compounds read low 0.969 | locus YDL101C, strain DUN1, active compounds read low 0.993 | locus YDL134C, strain PPH21, active compounds read low 0.997 | locus YDL185W, strain tfp1, active compounds read low 0.955 | locus YDL192W, strain arf1, active compounds read low 0.991 | locus YDR001C, strain nth1, active compounds read low 1 | locus YDR069C, strain doa4, active compounds read low 1 | locus YDR101C, strain arx1, active compounds read low 1 | locus YDR137W, strain rgp1, active compounds read low 1.01 | locus YDR150W, strain NUM1, active compounds read low 0.947 | locus YDR159W, strain sac3, active compounds read low 0.995 | locus YDR162C, strain NBP2, active compounds read low 0.968 | locus YDR195W, strain ref2 0.962 | locus YDR297W, strain sur2, active compounds read low 1.01 | locus YDR318W, strain mcm21, active compounds read low 0.987 | locus YDR334W, strain swr1, active compounds read low 1 | locus YDR335W, strain msn5, active compounds read low 0.997 | locus YDR388W, active compounds read low 1.01 | locus YDR392W, strain spt3, active compounds read low 0.885 | locus YDR502C, strain sam2, active compounds read low 0.999 | locus YEL003W, strain gim4, active compounds read low 0.999 | locus YEL037C, strain rad23, active compounds read low 1 | locus YEL061C, strain CIN8 (second series), active compounds read low 0.999 | locus YEL061C, strain CIN8, active compounds read low 0.998 | locus YER015W, strain faa2, active compounds read low 1.01 | locus YER016W, strain bim1, active compounds read low 0.995 | locus YER110C, active compounds read low 0.993 | locus YER111C, strain swi4, active compounds read low 0.995 | locus YER155C, strain BEM2 (second series), active compounds read low 0.988 | locus YER155C, strain BEM2, active compounds read low 1.02 | locus YER167W, strain BCK2, active compounds read low 0.989 | locus YFR010W, strain ubp6, active compounds read low 0.999 | locus YGL078C, strain dbp3, active compounds read low 0.986 | locus YGL086W, strain mad1, active compounds read low 0.98 | locus YGL167C, strain pmr1, active compounds read low 0.994 | locus YGL173C, strain kem1, active compounds read low 1 | locus YGL227W, strain vid30, active compounds read low 0.986 | locus YGL240W, strain doc1, active compounds read low 0.986 | locus YGL248W, strain PDE1, active compounds read low 0.989 | locus YGL253W, strain hxk2, active compounds read low 1 | locus YGR078C, strain PAC10, active compounds read low 0.932 | locus YGR135W, strain pre9, active compounds read low 0.996 | locus YGR229C, strain SMI1, active compounds read low 0.928 | locus YGR252W, strain gcn5, active compounds read low 1.03 | locus YHR013C, strain ard1, active compounds read low 0.943 | locus YHR027C, strain rpn1, active compounds read low 1.01 | locus YHR030C, strain SLT2, active compounds read low 0.997 and 0.962 | locus YHR079C, strain IRE1 (second series), active compounds read low 0.995 | locus YHR079C, strain IRE1, active compounds read low 0.951 | locus YHR094C, strain hxt1, active compounds read low 0.988 | locus YHR129C, strain ARP1, active compounds read low 0.991 | locus YHR142W, strain chs7, active compounds read low 1.01 | locus YHR200W, strain rpn10, active compounds read low 0.992 | locus YIL066C, strain RNR3, active compounds read low 0.928 | locus YIL073C, strain SPO22, active compounds read low 0.866 | locus YIL125W, strain kgd1, active compounds read low 0.984 | locus YIR030C, strain dcg1, active compounds read low 1 | locus YJL092W, strain hpr5, active compounds read low 0.991 | locus YJL095W, strain BCK1 (second series), active compounds read low 1 | locus YJL095W, strain BCK1, active compounds read low 1.01 and 0.968 | locus YJL115W, strain asf1, active compounds read low 1 | locus YJL129C, strain trk1, active compounds read low 1 | locus YJL134W, strain LCB3, active compounds read low 0.99 | locus YJL154C, strain vps35, active compounds read low 1 | locus YJL164C, strain tpk1, active compounds read low 1 | locus YJL166W, strain qcr8, active compounds read low 0.997 | locus YJL168C, strain set2, active compounds read low 1.01 | locus YJL187C, strain SWE1 (second series), active compounds read low 0.984 | locus YJL187C, strain SWE1, active compounds read low 1 | locus YJR043C, strain POL32, active compounds read low 0.996 | locus YJR066W, strain TOR1, active compounds read low 0.928
